Reference: ChEMBL document CHEMBL3988442, “University of Dundee, Small-Polar-MMV Screening Library” (2021)

Target: T1, Aspartate--tRNA(Asp/Asn) ligase (Mycobacterium tuberculosis (strain ATCC 25618 / H37Rv)) (UniProt P9WFW3)
T1 sequence (whole entry): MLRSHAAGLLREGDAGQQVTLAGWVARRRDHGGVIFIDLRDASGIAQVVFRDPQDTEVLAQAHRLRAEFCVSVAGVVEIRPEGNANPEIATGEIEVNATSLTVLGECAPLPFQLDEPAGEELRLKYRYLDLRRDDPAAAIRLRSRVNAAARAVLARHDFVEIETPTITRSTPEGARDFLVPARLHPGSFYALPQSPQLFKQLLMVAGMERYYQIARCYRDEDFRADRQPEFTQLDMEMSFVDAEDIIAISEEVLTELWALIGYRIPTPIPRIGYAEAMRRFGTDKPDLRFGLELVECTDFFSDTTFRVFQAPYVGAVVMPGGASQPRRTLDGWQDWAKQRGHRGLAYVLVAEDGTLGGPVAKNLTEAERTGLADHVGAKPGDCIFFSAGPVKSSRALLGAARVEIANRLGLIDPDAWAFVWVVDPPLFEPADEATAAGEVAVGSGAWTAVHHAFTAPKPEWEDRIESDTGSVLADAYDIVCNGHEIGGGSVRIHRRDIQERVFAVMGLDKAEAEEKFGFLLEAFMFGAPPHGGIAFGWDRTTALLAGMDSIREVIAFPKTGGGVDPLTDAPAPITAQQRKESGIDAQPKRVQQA
Test: Assay for Asp RNA synthetase-1 from Mycobacterium tuberculosis
Assay type: functional
Parameters: scale not given: in the data most compounds retested in dose-response had high values
Details: 30 µM

First: CCCC(C)CN1CCC(n2cc(C3CCCC3)nn2)CC1 (stereo not given)
Second: CCS(=O)(=O)N1CCC(c2nnc(CN3CCCC3)n2C2CC2)CC1
The Percent Effect of the first is higher: 2.26% for the first, -0.379% for the second.

Going from `Cc1ccc(C#N)c(N2CCC(c3nccn3CCN(C)C)CC2)n1` to `CN(CCO)Cc1nnc(C2CCN(C(=O)c3cccnc3)CC2)n1C`, the Percent Effect rises from -1.39% to -0.977%.

First: O=C(NCCc1ccncc1)C1CCN(Cc2ccco2)CC1
Second: CCC(C(=O)NCc1ccncc1)N(c1ccc(OC)cc1)S(C)(=O)=O (stereo not given)
The Percent Effect of the first is lower: -3.6% for the first, 1.25% for the second.

Going from `CC(C)(C)N1CC(C(=O)N2CCN(CCn3cccc3)CC2)CC1=O` (stereo not given) to `Cc1cccc(NC(=O)[C@@H]2CCCN2CC(=O)N2CCCCCC2)n1`, the Percent Effect falls from 1.18% to -2.13%.

Going from `COc1cccc(Cc2nnc(SC3CCOC3=O)o2)c1` (stereo not given) to `O=C(Nc1cccc(OCc2cccc(F)c2)c1)C1COCCO1` (stereo not given), the Percent Effect rises from -2.01% to 0.563%.

Compared with `Cc1ncc(C(=O)N2C[C@H]3CC[C@@H]2CN(S(=O)(=O)N(C)C)C3)c(C)n1`, `CCC[C@@H]1CN(S(=O)(=O)c2ccc(C)c(F)c2)C[C@H]1N(C)C` is higher in Percent Effect: -0.678% for the first, 0.149% for the second.

Going from `CCC(=O)NCc1cc(Br)ccc1OC(F)F` to `CCC(=O)NCC(=O)NCc1cc(Br)ccc1OC(F)F`, the Percent Effect falls from 0.885% to -1.92%.

First: CCCS(=O)(=O)N1C[C@H]2OC(=O)N(CCc3cccc(Cl)c3)[C@H]2C1
Second: COc1ccccc1CN1C(=O)O[C@@H]2CN(c3nccs3)C[C@@H]21
The Percent Effect of the first is lower: -4.26% for the first, -1.39% for the second.

Compared with `Cc1cc(C)n(CC(=O)N(C)Cc2csc(-c3cccs3)n2)c(=O)n1`, `O=c1oc(-c2cccs2)nn1CC(O)c1ccc(F)cc1` (stereo not given) is lower in Percent Effect: -0.356% for the first, -0.425% for the second.

Going from `c1cnn(CC2CCCCN2c2ncnc3sccc23)c1` (stereo not given) to `Cc1cc(C)n(CC2CCCCN2CC(=O)Nc2nncs2)n1` (stereo not given), the Percent Effect falls from 2.59% to -0.218%.

Going from `O=C(O)c1csc(S(=O)(=O)N2CCCc3ccc(F)cc32)c1` to `O=C(NCCNS(=O)(=O)c1ccc2c(c1)CCCC2)c1ccoc1`, the Percent Effect rises from 1.9% to 8.29%.

First: COC(=O)CCN1CCCC1c1cccc2c1OCCO2 (stereo not given)
Second: COc1ccc(NC(=O)CCC2CCCN(Cc3ncon3)C2)cc1Cl (stereo not given)
The Percent Effect of the first is lower: -1.34% for the first, -0.862% for the second.

First: CN(C)CCn1c(=O)oc2ccc(NC(=O)c3cc(Cl)c[nH]3)cc21
Second: CNC(=O)NC(=O)CN1CCC(c2c[nH]c3ccc(OC)cc23)CC1
The Percent Effect of the first is higher: 5.07% for the first, -2.54% for the second.

Going from `CSC(C)(C)CNC(=O)NCCC1CCN(C)CC1` to `CCS(=O)(=O)c1ccc(N2CCC(NC(C)=O)CC2)cc1`, the Percent Effect rises from -1.57% to 1.78%.

Going from `Cc1nccn1CCC1CCCCN1C(=O)c1ccc2[nH]nnc2c1` (stereo not given) to `CCOCCn1nnc(C2(NC(=O)c3ccccc3)CCCC2)n1`, the Percent Effect falls from 1.02% to -3.44%.

Going from `Cc1cc(C)nc(N2Cc3cnn(Cc4ccc(F)cc4)c3C2)n1` to `CCc1ncc(C(=O)NCCNC(=O)Cc2ccc(F)cc2)s1`, the Percent Effect falls from -2.29% to -2.42%.

Going from `c1cn(Cc2nnc(C3CCN(C4CCOCC4)CC3)n2C2CC2)cn1` to `N#CC(Sc1nnnn1C1CCOCC1)C1CCCCC1` (stereo not given), the Percent Effect rises from -3.53% to -2.4%.

Compared with `CCN(CC1CN(CCc2ccccn2)CCO1)c1cccnn1` (stereo not given), `CC(C)n1ccnc1C1CCCN(c2ccccn2)C1` (stereo not given) is lower in Percent Effect: -1% for the first, -2.15% for the second.

First: Cc1ccsc1CNC(=O)NC1CCCc2c1cnn2CCO (stereo not given)
Second: Cn1nccc1C(=O)N1CCOC(Cc2cccc(C(F)(F)F)c2)C1 (stereo not given)
The Percent Effect of the first is higher: -1.99% for the first, -2.91% for the second.

Compared with `CCc1cc(N2CCCNCC2)n2nc(C)c(C)c2n1`, `CCCC(=O)NCc1cc(Br)c(OC)c(OC)c1` is higher in Percent Effect: -1.41% for the first, -0.862% for the second.
